HCV inh: blocks hepatitis C virus; Huh7.5.1 HCVcc-Cre infection, luciferase reporter, 44 h; Potency, µM (top dose mostly 41.8 µM), inactives show top-dose activity change, negative = inhibition, most hits filed as inhibitors; 340,000 compounds, 3.4% hits; AID 651820; further: on the % scale 0 is the no-effect control and ±100 the full control effect
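Antiviral activity was scored by luciferase reporter output from cells infected with HCVcc-Cre (~0.5 moi) in presence of compound, 44 h infection period, cells seeded 1,000/well 4 h prior.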
AMA1 RON2 block: disrupts binding of P. falciparum AMA1 to RON2 | 360,000 compounds, 0.2% hits | Potency, µM (doses to about 58.2 µM), without a hit: at the highest dose activity change, negative = inhibition, most hits filed as inhibitors | AlphaScreen AMA1-biotinylated RON2 peptide binding | AID 720542;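 further: 0% = vehicle wells and -100% = peptide control; nearly all actives have a fitted effect of over 45% in size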
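AMA1 (3D7) with his tag at 25 nM final met compounds first, then biotinylated RON2 peptide at 25 nM; detection used donor plus acceptor beads, 10 µg/mL apiece, read by AlphaScreen after 30 min at room temperature.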
Pf growth 48h: P. falciparum growth inhibition at 48 hours (one generation). P. falciparum luciferase growth in erythrocytes, 48 h. Potency, µM (series often up to 28.7 µM), for the others: at the top dose activity change, negative = inhibition, usual class: inhibitors. 310,000 compounds, 5.9% hits. AID 504832; further: on the % scale 0 is the no-effect control and ±100 the full control effect
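Parasite viability was followed by luminescence of a genomically integrated firefly luciferase. Cultures held 0.1% parasitemia at 2% hematocrit (final), incubated under 5% CO2 at 37 C.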
NS1 inh: inhibitors of influenza NS1 protein function; Potency, µM (doses to about 46.1 µM), for inactives: top-dose activity, positive = more growth; 270,000 compounds, 0.4% hits; AID 2326; calls by dose curve; further: actives are rising curves; nearly all actives have a fitted effect of over 50% in size
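In this qHTS, NS1 from influenza A is expressed in budding yeast, where it slows growth. Cells are switched from glucose to 2% galactose medium (pH 6.0, -URA), treated with compound, and growth recovery is read at OD600.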
SARS PLpro yeast: blocks SARS-CoV papain-like protease in a yeast assay; S. cerevisiae expressing SARS-CoV PLpro, growth rescue; Potency, µM (titrated, usually from 32.9 µM), for the others: top-dose activity, positive = growth rescue, most hits filed as activators; 330,000 compounds, 0.19% hits; calls by dose curve; further: 0% is about no effect; nearly all actives have a fitted effect of over 55% in size
Pf growth 96h: inhibits malaria parasite growth, 96 h; P. falciparum luciferase reporter growth, 96 h; Potency, µM (highest dose often 28.7 µM), for inactives: at the top dose activity change, negative = inhibition, usual class: inhibitors; 320,000 compounds, 6.9% hits; AID 504834; further: on the % scale 0 is the no-effect control and ±100 the full control effect
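Parasite growth measured via integrated firefly luciferase reporter in P. falciparum. Infected erythrocytes at 2% hematocrit, 0.05% parasitemia final were treated 96 hours at 37 C under 5% CO2, and luminescence was read.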
* marks the source's active call; other numbers are inactive results; u = inconclusive; x = no result shown. Compounds with a hit are over-represented: about 12% of the library has one in this group of screens. Unless noted, the call rests on the fitted dose curve; in most records, active means well fitted curve in the direction sought with a large enough effect; inconclusive means small, poorly fitted or top-dose-only effect, or another doubt; inactive means no such curve, though single readings can be large; an effect the other way counts as inactive or inconclusive. Potency means the concentration at half of the fitted maximal effect.

SMILES	HCV inh	AMA1 RON2 block	Pf growth 48h	NS1 inh	SARS PLpro yeast	Pf growth 96h
COc1ccc(NC(=O)C2CCCN2C(=O)NC2CCCCC2)cc1 (stereo unspecified)	10.6%	13.4%	12.3%	14.3%	7.5%	0.0%
COc1ccccc1C(=O)Nc1nc2ccccc2s1	u	14.6%	u	-13.9%	x	u
CCOc1ccc(NC(=O)CN(C)C(=O)c2cccc(S(=O)(=O)N3CCN(C)CC3)c2)cc1OCC	3.9%	23.2%	x	x	x	x
CCCCN(CCCC)CC(O)c1cc(Cl)cc2c1-c1ccc(Cl)cc1/C2=C/c1ccc(Cl)cc1 (stereo unspecified)	x	x	0.0151µM*	x	x	0.0213µM*
CCNc1nc(SCCOc2ccc(C)cc2)nc(N(C)C)n1	11.2µM*	u	0.7%	3.4%	-5.7%	-1.3%
Cc1ccc(S(=O)(=O)Nc2nc(C)c(C(=O)NNS(=O)(=O)c3cc(C)ccc3C)s2)cc1	13.8%	12.4%	-19.0%	20.4%	-0.1%	-5.5%
COc1ccc(COC(=O)C2CCN(C(=O)c3ccc(Cl)cc3)CC2)cc1F	16.6%	0.9%	-9.0%	x	1.0%	38.0%
CCC(C)(C)NC(=O)Cc1ccc(Cl)cc1	10.9%	-9.1%	39.5%	5.7%	0.8%	19.2%
O=C(Cn1nnc(-c2cccs2)n1)Nc1ccccc1C(F)(F)F	12.2%	11.8%	-0.6%	x	-6.3%	0.294µM*
CCCCC(c1nnnn1CC1CCCO1)N1CCN(Cc2ccccc2)CC1 (stereo unspecified)	-17.9%	-16.4%	u	-2.7%	-6.8%	u
O=C(NC(NC(=S)Nc1ccccc1)C(Cl)(Cl)Cl)c1cccc(Cl)c1 (stereo unspecified)	11.2µM*	-3.3%	u	5.5%	1.2%	13.1µM*
Cc1noc(C)c1CS(=O)(=O)c1ccc([N+](=O)[O-])cc1	2.6%	0.8%	9.9%	-0.8%	0.0%	u
Cc1ccc(NC(=O)Cc2ccccc2F)cc1S(=O)(=O)N1CCCCCC1	11.2µM*	4.8%	u	x	1.1%	u
CC(=O)Nc1ccc(NC(=O)CSc2ccc(-c3cccnc3)nn2)cc1	-2.0%	-9.5%	u	7.4%	0.4%	u
O=C(CN1C(=O)COc2ccccc21)NCCCN1CCOCC1	7.6%	2.7%	9.8%	-6.5%	2.7%	2.5%
CC(=O)c1c(C)[nH]c(C(=O)COc2ccc3ccc(=O)oc3c2)c1C	8.91µM*	-15.1%	10.4µM*	x	2.8%	u
CCc1cc(C(=O)OC)c(NC(=O)CSc2nccn2C)s1	10µM*	-12.6%	-17.3%	-20.2%	22.0%	u
Cc1cccc(NC(=O)CCS(=O)(=O)c2ccc3c(c2)NC(=O)CS3)n1	9.4%	11.7%	8.5%	4.7%	-3.1%	u
C=CCN(c1ccccc1)S(=O)(=O)c1cccc(C(=O)Nc2ccncc2)c1	u	-0.8%	u	x	10.8%	u
CCn1c(SCC(=O)NC2CCCCC2)nc2ccccc2c1=O	2.7%	4.2%	52.4%	-1.8%	-2.1%	11.7µM*
COc1ccccc1NC(=O)N1CCC(NC(=O)C(Cc2ccccc2F)NC(C)=O)CC1 (stereo unspecified)	-1.8%	-3.9%	-11.4%	-0.1%	-0.8%	-2.5%
O=C(Nc1ccc(OC(F)(F)F)cc1)Nc1cccc([N+](=O)[O-])c1	u	18.4%	2.62µM*	-28.6%	-68.8%	u
CN(Cc1ccccc1)Cc1nc2c(c(=O)n(C)c(=O)n2C)n1Cc1ccc(Cl)cc1	14.1µM*	11.0%	-26.4%	-96.1%	-2.5%	-7.8%
Cc1ccc(NC(=S)NC(NC(=O)c2ccccc2)C(Cl)(Cl)Cl)c(C)c1 (stereo unspecified)	u	13.8%	10.4µM*	-0.1%	-4.8%	u
O=C(Nc1ccccc1Br)C1CC(=O)N(c2ccc3c(c2)OCCO3)C1 (stereo unspecified)	11.3%	-1.2%	u	x	2.9%	u
SMILES	HCV inh	AMA1 RON2 block	Pf growth 48h	NS1 inh	SARS PLpro yeast	Pf growth 96h
CCCC[C@@H]1C=C(C(=O)O)[C@H](c2ccc(CC)cc2)N1S(=O)(=O)c1ccc(C)cc1	0.562µM*	2.2%	x	x	-0.8%	x
O=c1cc(-c2ccc(O)cc2)oc2cc(O)c([C@@H]3O[C@H](CO)[C@@H](O)[C@H](O)[C@H]3O)c(O)c12	19.6%	9.7%	x	x	-8.2%	x
COc1ccc(CN2CCNC(=O)C2CC(=O)N(C)Cc2nc(C)cs2)c(OC)c1 (stereo unspecified)	x	-1.1%	-15.8%	8.8%	1.1%	u
Cc1ccc(C2=NN(S(=O)(=O)c3ccccc3)C(c3ccco3)C2)cc1 (stereo unspecified)	12.6µM*	-7.5%	9.28µM*	x	-0.1%	11.7µM*
Cc1ccc(N=C2NC(=O)/C(=C\c3ccc(C)s3)S2)cc1	8.1%	-13.9%	u	3.9%	-0.2%	1.65µM*
COc1ccc(C(=O)Nc2ccccc2C(=O)NC(Cc2c[nH]c3ccccc23)C(=O)O)cc1 (stereo unspecified)	9.1%	3.5%	u	-7.8%	2.1%	-26.8%
Cn1c(SCC(=O)Nc2ccc3[nH]c(=O)[nH]c3c2)nnc1-c1ccc(F)cc1	3.7%	-2.7%	-14.3%	-21.3%	-0.3%	-17.1%
CC(=O)N1CCN(S(=O)(=O)c2cccc(C(=O)N(Cc3ccccc3)c3cccc(C)c3)c2)CC1	-5.6%	-8.7%	u	x	-1.9%	8.28µM*
Cc1ccc(C(=O)N2N=C(c3ccccc3O)CC2c2ccccc2)cc1 (stereo unspecified)	5.2%	-5.7%	10.4µM*	-2.8%	1.3%	u
COCc1cc(=O)[nH]c(N2CCN(c3ccccc3OC)CC2)n1	11.9%	-5.1%	0.0%	-5.8%	4.3%	8.28µM*
O=C1CCCN1c1ccc(S(=O)(=O)NCc2ccc(F)cc2)cc1	-1.7%	2.4%	20.5%	-3.1%	4.8%	u
OC(COCc1ccccc1)CN1CCCC1 (stereo unspecified)	-2.9%	0.2%	6.5%	3.7%	u	-3.0%
CC(CCc1ccc(O)cc1)NC1c2ccccc2-c2ccccc21 (stereo unspecified)	11.5%	-4.6%	14.7µM*	-5.6%	2.9%	u

Screens deposited in PubChem BioAssay by National Center for Advancing Translational Sciences (NCATS).
